Shiga inhibitor: inhibitors of Shiga toxin in Vero cells; Vero cells, Shiga toxin protein synthesis inhibition reporter; inhibition, % at 38.7 µM; 9.2% of 290,000 active; in the data active = inhibition mostly above about 28%, no sharp cut-off; inactive = mostly below about 43%; also: 0% is about no effect
Pf growth 96h: P. falciparum growth inhibition at 96 hour, primary screen for plastid delayed-death inhibitors; AID 504834; Potency, µM (series often up to 28.7 µM), without a hit: at the top dose activity change, negative = inhibition, actives largely listed as inhibitors; 6.9% of 320,000 active; P. falciparum luciferase reporter growth, 96 h; also: potency is read from the fitted curve at half-maximal effect; % is scaled to controls: 0 for no effect and ±100 for the full control effect
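Cell-based qHTS: luciferase-tagged P. falciparum in erythrocytes (2% hematocrit, 0.05% parasitemia final) incubated with compounds for 96 hours, 37 C, 5% CO2; luciferase detection reagent then added and luminescence measured.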
CHX counter: affects cycloheximide protein synthesis inhibition readout, counter-screen; 12% of 300,000 active; max response, %; cell reporter, cycloheximide protein synthesis inhibition counterscreen; in the data active = max response mostly above about 13%, no sharp cut-off; inactive = mostly below about 14%; also: read at 38.3 µM for the half of the compounds with a filed dose; 0% is about no effect
Pf growth 48h: P. falciparum growth inhibition at 48 hours (one generation); 5.9% of 310,000 active; AID 504832; P. falciparum luciferase growth in erythrocytes, 48 h; Potency, µM (titrated, usually from 28.7 µM), inactives show at the highest dose activity change, negative = inhibition, usual class: inhibitors; also: potency is read from the fitted curve at half-maximal effect; % is scaled to controls: 0 for no effect and ±100 for the full control effect
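In quantitative HTS format, infected erythrocytes bearing luciferase-reporter parasites were treated for a single generation at 37 C. Luminescence after adding detection reagent served as the growth measure.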
AMA1 RON2 block: disrupts binding of P. falciparum AMA1 to RON2; AlphaScreen AMA1-biotinylated RON2 peptide binding; Potency, µM (titrated, usually from 58.2 µM), for inactives: at the top dose activity change, negative = inhibition, hits mostly inhibitors; 0.2% of 360,000 active;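 also: potency is read from the fitted curve at half-maximal effect; 0% = vehicle wells and -100% = peptide control; nearly all actives have a fitted effect of over 45% in size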
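AMA1 (3D7) with his tag at 25 nM final met compounds first, then biotinylated RON2 peptide at 25 nM; detection used donor plus acceptor beads, 10 µg/mL apiece, read by AlphaScreen after 30 min at room temperature.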
SARS PLP yeast: blocks SARS-CoV papain-like protease in a yeast assay | S. cerevisiae expressing SARS-CoV PLpro, growth rescue | Potency, µM (highest dose often 32.9 µM), without a hit: at the top dose activity, positive = growth rescue, most hits filed as activators | 0.19% of 330,000 active; calls by dose curve; also: potency is read from the fitted curve at half-maximal effect; 0% is about no effect; nearly all actives have a fitted effect of over 55% in size
The depositor's hits bear a star. An excerpt weighted towards active compounds, which were near 19% of everything screened. Unless noted, calls follow the shape of the dose curve; as a rule, active = well fitted curve in the direction sought with a large enough effect; inconclusive = small, poorly fitted or top-dose-only effect, or another doubt; inactive = no such curve, though single readings can be large; an effect the other way counts as inactive or inconclusive.

Cc1cc(-n2c(C)cc(C(=O)CN3C(=O)NC4(CCCCC4)C3=O)c2C)no1 was read as Shiga inhibitor 11, Pf growth 96h 19%, CHX counter 9.7*, Pf growth 48h 13µM*, AMA1 RON2 block -15% and SARS PLP yeast -8%.
Screening CC1(C(=O)NCCCN2CCOCC2)Oc2cccnc2NC1=O (stereo unspecified) returned Shiga inhibitor -5, Pf growth 96h 1%, CHX counter -2, Pf growth 48h 27%, AMA1 RON2 block -7% and SARS PLP yeast 1%.
`COc1cc(NC(=S)NCCC(c2ccccc2)c2ccccc2)cc(OC)c1` gave Shiga inhibitor -13, Pf growth 96h inconclusive, CHX counter -2, Pf growth 48h 13µM*, AMA1 RON2 block 72% and SARS PLP yeast inconclusive.
For CC(C)[C@@H]1NC(=O)c2cc([N+](=O)[O-])cc(I)c2NCC[C@@H](C(N)=O)NC(=O)[C@H](CO)NC1=O the results were Shiga inhibitor -19, Pf growth 96h -13%, CHX counter -4, Pf growth 48h 0% and SARS PLP yeast 2%.
Screening CN(Cc1c(O)ccc2c1oc(=O)c1ccccc12)C1CCCCC1 returned Shiga inhibitor 25, Pf growth 96h inconclusive, CHX counter -1, Pf growth 48h 5.2µM*, AMA1 RON2 block 21µM* and SARS PLP yeast -1%.
For CN(C)CCCOC(=O)COc1ccc(Br)cc1 the results were Shiga inhibitor -10, Pf growth 96h 36%, CHX counter -1, Pf growth 48h inconclusive, AMA1 RON2 block 0% and SARS PLP yeast 0%.
CCOCC(=O)Nc1ccc2c(c1)OCCO2 was read as Shiga inhibitor 68*, Pf growth 96h 3%, CHX counter 42*, Pf growth 48h 112%, AMA1 RON2 block -7% and SARS PLP yeast 2%.
Screening CN(c1ccc(C(=O)NCCSC(C)(C)C)cc1)S(=O)(=O)c1ccccc1 returned Shiga inhibitor 28, Pf growth 96h -2%, CHX counter 11*, Pf growth 48h inconclusive, AMA1 RON2 block -21% and SARS PLP yeast 0%.
CN(C)CCCNc1oc(/C=C/c2ccccc2)nc1C#N was read as Shiga inhibitor 65*, Pf growth 96h 0%, CHX counter 42*, Pf growth 48h 32%, AMA1 RON2 block 11% and SARS PLP yeast 1%.
O=C(N/N=C/c1ccc(N2CCOCC2)s1)c1ccccc1Cl was read as Shiga inhibitor 109*, Pf growth 96h inconclusive, CHX counter 34*, Pf growth 48h -30%, AMA1 RON2 block 63% and SARS PLP yeast 3%.
Screening CCCCOC(=O)c1ccc(NC(=O)c2cc(Cl)ccc2OC)cc1 returned Shiga inhibitor -3, Pf growth 96h inconclusive, CHX counter 10, Pf growth 48h inconclusive, AMA1 RON2 block 2% and SARS PLP yeast -2%.
`Cc1ccc(Nc2nc(COC(=O)COc3ccc(C=O)cc3)cs2)cc1` gave Shiga inhibitor 69*, Pf growth 96h 103%, CHX counter 25*, Pf growth 48h 107%, AMA1 RON2 block -23% and SARS PLP yeast -19%.
For CSc1ccc(CN(C)C(=O)CCNS(=O)(=O)c2ccc(C)c(C)c2)cc1 the results were Pf growth 96h inconclusive, Pf growth 48h 3.7µM*, AMA1 RON2 block -5% and SARS PLP yeast 2%.
Screening COc1ccc(C(=O)Nc2ccc(Cl)cc2C(=O)N2CCCC(C)C2)cc1OC (stereo unspecified) returned Shiga inhibitor -8, Pf growth 96h inconclusive, CHX counter -4, Pf growth 48h 2%, AMA1 RON2 block -8% and SARS PLP yeast 15%.
Screening CCOC(=O)c1nn(-c2ccc(Cl)cc2)c2nc(CC)c(C#N)c(=O)n12 returned Shiga inhibitor -4, Pf growth 96h inconclusive, CHX counter -3, Pf growth 48h inconclusive, AMA1 RON2 block 3% and SARS PLP yeast 15%.
For CC(C)OCCCNc1ncnc2c1cnn2-c1ccccc1 the results were Shiga inhibitor 55*, Pf growth 96h inconclusive, CHX counter 11, Pf growth 48h inconclusive, AMA1 RON2 block -1% and SARS PLP yeast -1%.
Screening Cc1c(CN2CCCC(CO)(Cc3cccc(Cl)c3)C2)cnn1C (stereo unspecified) returned Shiga inhibitor -9, Pf growth 96h inconclusive, CHX counter -2, Pf growth 48h -23%, AMA1 RON2 block -9% and SARS PLP yeast 0%.
